Assay results published in PubChem BioAssay AID651820 (National Center for Advancing Translational Sciences (NCATS), 2012).
Where “and” joins values, the source holds several entries; their conditions need not be identical. Identical values can stand only once. Out of some 340,000 compounds screened, about 12,000 (3.5%) were called active. Another 18% or so got no clear call; they are omitted. The entries come from a sample that favours actives as a whole. Some compounds were tested as several samples or in several runs, with calls that do not always agree. Values without a mark were called inactive. Calls follow the shape of the dose curve; as a rule, active = well fitted inhibition curve with a large enough effect; inconclusive = small, poorly fitted or top-dose-only effect, or another doubt; inactive = no such curve, though single readings can be large or run the other way.

Test: qHTS Assay for Inhibitors of Hepatitis C Virus (HCV)
Conditions: Huh7.5.1 HCVcc-Cre infection, luciferase reporter, 44 h; series mostly up to 41.8 µM; activity change, negative = inhibition: at the top concentration
Outline: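 Reporter virus HCVcc-Cre (~0.5 moi) infects cells exposed to compound; seeding density 1,000 cells/well with 4 h settling beforehand. Luminescence, 15 sec read, taken 44 h post-infection following a 15 min RT substrate incubation.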
% is scaled to controls: 0 for no effect and ±100 for the full control effect; potency is read from the fitted curve at half-maximal effect.

SMILES | activity change, negative = inhibition | Potency
Cc1ccc(NC(=O)C2CCCN2C(=O)OCc2ccccc2)cc1C (stereo not drawn) | -3.3% | –
Cc1ccc(NC(=O)CN(C)CC(=O)Nc2cccc(F)c2)cc1[N+](=O)[O-] | – | 5.62 µM (active)
CC(CN1CCCCC1)OC(=O)c1ccccc1Cl (stereo not drawn) | 5.79% | –
N#C/C(=C\c1ccc(-c2cccc([N+](=O)[O-])c2)o1)C(=O)NCCN1CCOCC1 | – | 14.1 µM (active)
Cc1ccc(NC(=O)COC(=O)C2CC2)cc1S(=O)(=O)N1CCOCC1 | 11% | –
O=C(Cn1cnc2ccccc2c1=O)Nc1cccc(S(=O)(=O)N2CCCCC2)c1 | – | 11.2 µM (active)
Nc1cc(N)nc(SCC(=O)Nc2cccc(S(=O)(=O)N3CCCCC3)c2)n1 | 0.0012% | –
CC(=O)Nc1ccc(S(=O)(=O)N2CCN(S(=O)(=O)c3cccs3)CC2)cc1 | 8% | –
O=S(=O)(Nc1cc(Cl)ccc1N1CCOCC1)c1ccccc1Cl | – | inactive
COc1ccc(-c2nnc(-c3ccc4ccccc4c3)o2)cc1 | 7.69% | –
O=C(Nc1cccc(S(=O)(=O)NC2=NCCC2)c1)c1ccc(F)cc1F | -7.06% | –
Oc1c(Cl)cc(Cl)c(Cl)c1Cc1c(O)c(Cl)cc(Cl)c1Cl | -0.125% [at 8.37 µM] | 8.91 µM (active)
C#CCOCCOCCOCCNc1nc(N2CCN(C(=O)CCCCCCCCCCNC(=O)[C@H](CCCCN)n3cc(C)nn3)CC2)nc(N2CCN(C(=O)CCCCCCCCCCNC(=O)[C@H](CO)n3cc(CCCSC)nn3)CC2)n1 | 12.2% | –
CC(=O)N1c2ccc(S(=O)(=O)N3CCCC(C(=O)Nc4cccc(Cl)c4)C3)cc2CC1C (stereo not drawn) | – | 5.62 µM (active)
O=C(Nc1ccc(F)c([N+](=O)[O-])c1)C1CCCO1 (stereo not drawn) | 0.692% | –
COc1cc(C(c2c(NC(=O)c3ccco3)sc(C)c2C)N2CCOCC2)cc(OC)c1OC (stereo not drawn) | 5.51% | –
O=C(Nc1nc(-c2ccncc2)cs1)C1COc2ccccc2O1 (stereo not drawn) | -28% | –
Cc1sc2ncnc(N3CCC(C(=O)Nc4nc5ccc(Cl)cc5s4)CC3)c2c1C | 0.865% | –
Cc1c(-c2ccccc2)nc(N)c(C#N)c1-c1cccs1 | 17.7% | –
CC(C)c1ccc(S(=O)(=O)N2CCN(C(C)C(=O)NC3CCCC3)CC2)cc1 (stereo not drawn) | -12.7% | –
Cc1ccc(NS(=O)(=O)c2ccc3c(c2)n(C)c(=O)c(=O)n3C)c(C)c1 | 7.94% | –

SMILES | activity change, negative = inhibition | Potency
CSc1ncccc1C(=O)Nc1ccc2c(c1)OCO2 | 3.31% | –
N#Cc1c(-c2ccccc2)nc(SCc2cccc(C(F)(F)F)c2)[nH]c1=O | -2.24% | –
O=C(c1cnccn1)N1CCN(S(=O)(=O)c2cccc(Cl)c2)CC1 | 5.65% | –
O=C(NCCCO)c1cc2c([nH]c3ccccc32)c(-c2ccc(F)cc2)n1 | – | 14.1 µM (active)
CCCCNC(=O)C(C)N(CCN(C)C)C(=O)CCCN1C(=O)NC(c2ccc(Cl)cc2)C(C(=O)OCc2ccccc2)=C1C (stereo not drawn) | – | 11.2 µM (active)
O=C(COC(=O)c1c2c(nc3ccccc13)/C(=C\c1cccs1)CCC2)Nc1ccccc1Cl | – | 4.47 µM (active) and 2.51 µM (active)
COc1ccc(OCCCON2C(=O)c3ccccc3C2=O)cc1 | 5.92% | –
COc1cc(OC)cc(C(=O)NC(C(=O)N2CCC2)C(C)C)c1 (stereo not drawn) | -12.1% | –
Cn1cccc1C(=O)OCC(=O)c1ccc(Br)s1 | 11% | –
COc1cc2c(-c3ccc4c(c3)OCO4)c(-c3ccsc3)oc(=O)c2cc1OC | -6.43% [at 8.37 µM] | –
CC(=O)Nc1ccc(NC(=O)C(C)OC(=O)c2ccccc2C(=O)c2ccc(Cl)c([N+](=O)[O-])c2)cc1 (stereo not drawn) | – | 11.2 µM (active)
CC(=O)c1ccc(S(=O)(=O)N2CCN(c3nc4c(C)c(C)ccc4cc3C#N)CC2)cc1 | – | 10 µM (active)
C=CCOc1cccc(C2C(C(=O)c3ccc(C)o3)=C(O)C(=O)N2c2nnc(C)s2)c1 (stereo not drawn) | 3.6% | –
Cc1ccc(Nc2c3c(nc4ccccc24)CCC3)cc1 | -80.9% | –
COc1cc2nc(Cl)nc(NCCO)c2cc1OC | 4.09% | –
Cc1c(C(=O)Nc2ccccc2)sc2nc3n(c(=O)c12)CCCCC3 | 2.42% | –
CC(=O)OC1CCC2(C)C(=CCC3C4CC(=O)N(O)C(=O)C4(C)CCC32)C1 (stereo not drawn) | 11.9% | –
CCOc1ccccc1OCC(=O)Nc1ccccc1C(=O)NC1CC1 | 10.1% | –
CCOC(=O)C/C(C)=N\Nc1ccc([N+](=O)[O-])cc1[N+](=O)[O-] | -10.9% | –
Cc1c(Cl)c([N+](=O)[O-])nn1CCCC(=O)Nc1cc(Cl)ccc1Cl | -20.9% | –
CCCC(O)(c1ccccc1)C(c1ccccc1)c1ccccn1 (stereo not drawn) | 4.16% | –

SMILES | activity change, negative = inhibition | Potency
COc1ccc(C)cc1NC(=O)NCc1ccccn1 | 0.829% | –
CCOC(=O)CNC(=O)N1c2ccccc2Sc2ccccc21 | -3% | –
CC(C)N(C(=O)CN1CCN(S(=O)(=O)c2ccc(Br)s2)CC1)C(C)C | 8.62% | –
CCc1ccc2oc(-c3ccc(N)cc3)nc2c1 | – | 12.6 µM (active)
Cc1ccc(C)c(NC(=O)COC(=O)c2nn(C)c(=O)c3ccccc23)c1 | 22.1% | –
Cc1ccc(NC(=O)C2CC(=O)N(c3ccc4c(c3)OCCO4)C2)cc1S(=O)(=O)N1CCCCCC1 (stereo not drawn) | – | 10 µM (active)
COc1ccc(C)cc1NC(=O)CSc1nc(SC)ns1 | – | 11.2 µM (active)
CC(=O)NCCC(=O)Nc1cc(S(=O)(=O)N2CCCCC2)ccc1Oc1cccc(C)c1 | -8.53% | –
COc1ccccc1NC(=O)COC(=O)CNC(=O)C1CCCCC1 | -14.3% | –
COc1ccc(S(=O)(=O)N2CCN(CC(=O)NCC3(N4CCOCC4)CCCCC3)CC2)cc1 | 17.9% | –
CC1(C)N=C(N)NC(Nc2ccc(Cl)cc2)=N1 | 8.79% | –
CC(=O)N1c2ccc(S(=O)(=O)N3CCCC(C(=O)Nc4ccc(C)cc4C)C3)cc2CC1C (stereo not drawn) | -8.23% | –
CCOc1ccc2nc(N(CCCN(C)C)C(=O)c3ccc(C(=O)c4ccccc4)cc3)sc2c1 | -29.8% | –
O=C(CC1SC(N2CCOCC2)=NC1=O)Nc1ccccc1F (stereo not drawn) | 3.09% | –
C=CCNC(=O)/C(=C\c1cccc([N+](=O)[O-])c1)NC(=O)c1ccccc1 | -1.28% | –
Cc1ccc(OC(=O)c2cc3ccccc3o2)cc1 | 4.88% | –
CC(=O)c1c(C)[nH]c(C(=O)COc2ccc3c(C)cc(=O)oc3c2)c1C | -0.953% | –
COc1cccc(NC(=O)c2ccccc2SC)c1 | -1.29% | –
COc1ccccc1-n1nnnc1SCC(=O)NC(=O)Cc1ccccc1 | 3.1% | –
CC(CCN1CCN=C1N(C)C)c1ccccc1 (stereo not drawn) | -8.02% | –
